Screening results: PubChem BioAssay, several laboratories
Most compounds without a hit are left out; they make up all but 3.6% or so of the library.
KKLEB cytotox – reduces viability of KKLEB cystic fibrosis airway cells; activity change (cytotoxicity), % at 5 µM; KKLEB CF airway cells viability, ATPlite luminescence, overnight; stronger effect = lower value; cells stimulated with P. aeruginosa culture filtrate; hit rate 0.36% among 360,000; AID 602141;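 active = corrected activity change at or below -50% at 5 µM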
CF NFkB inh – blocks PAF-induced NF-kB reporter in cystic fibrosis cells; KKLEB NF-kB-GFP reporter, GFP fluorescence overnight; hit rate 0.86% among 360,000; inhibition, % at 5 µM;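 active = at least 50% inhibition at 5 µM, scaled per plate between neutral and stimulator controls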;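 also: PAF is a Pseudomonas aeruginosa culture filtrate used as stimulus; plate controls were PAF-stimulated DMSO wells for no effect and unstimulated DMSO wells for full effect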
LGR2 antag – Drosophila LGR2 receptor signaling inhibition | HEK293 LGR2, CRE-luciferase, bursicon-stimulated, 4 h | inhibition, % at 9.99 µM | hit rate 0.35% among 380,000;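 active = drop in luminescence signal, shown as inhibition above about 50% in the replicate tests, limit read from the data, passing the limit was not always enough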;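 also: agonist challenge used bursicon conditioned medium at about half maximal strength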
Mdm2 MdmX PPI – human Mdm2/MdmX binding inhibition; O15151+Q00987; SaOS-2 split-luciferase Mdm2/MdmX complementation, luminescence; inhibition, % at 8 µM; hit rate 3% among 330,000; AID 485346;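 active = inhibition of at least 50% at 8 µM in the primary screen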
Peg3 prom inh – Peg3 promoter activity inhibition | HeLa PEG-Prom luciferase reporter, luminescence, overnight | inhibition, % at 20 µM | hit rate 1.7% among 360,000 | AID 588405;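 active = inhibition of at least 50% at 20 µM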
HSP90 refold inh – HSP90 refolding inhibition in rabbit reticulocyte lysate; luciferase refolding luminescence, 3 h; hit rate 0.91% among 290,000; AID 1789; inhibition, % at 5.6 µM;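 active = inhibition above the screen-wide mean plus 3 SD, computed separately per campaign, cut at about 16% in these data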;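 also: 0% = DMSO wells and 100% = 60 µM geldanamycin wells; inhibitors lower the luminescence because luciferase stays unfolded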
Mdm2-MdmX conf – human Mdm2/MdmX binding inhibition, confirmed | shares compounds with Mdm2 MdmX PPI | luminescent assay | inhibition, % at 8 µM | hit rate 55% among 10,000; in the data active = inhibition above about 40%
FLuc counter – full-length luciferase inhibition in Mdm2/MdmX counter-screen; shares compounds with Mdm2 MdmX PPI; SaOS-2 full-length luciferase counterscreen, luminescence; inhibition, % at 8 µM; hit rate 77% among 6,200; AID 504607;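 active = mean inhibition at 8 µM reaching about 37%, which flags the compound as non-specific, limit read from the data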;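 also: p53-null SaOS-2 cells with luciferase driven by a doxycycline-inducible promoter; compound on cells about two nights before reading with doxycycline added after day one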
Active calls of the source: *.

Results for O=C(COc1ccc(C(=O)c2ccccc2)cc1)NCc1ccc(F)cc1 ?
KKLEB cytotox: 2.9; CF NFkB inh: -6.8; LGR2 antag: -12.3; Mdm2 MdmX PPI: 63.2*; Peg3 prom inh: 22.4; HSP90 refold inh: 8.2; Mdm2-MdmX conf: 67.0*; FLuc counter: 76.2*

What do the screens show for `C[C@@H]1CN([C@H](C)CO)C(=O)Cc2cc(NS(C)(=O)=O)ccc2O[C@@H]1CN(C)S(=O)(=O)c1cccs1`?
LGR2 antag: -11.6

What do the screens show for `O=C(Nc1ccc(F)cc1)c1cc(-c2ccccn2)nc2c(Cl)cccc12`?
KKLEB cytotox: -4.3; CF NFkB inh: -7.3; LGR2 antag: -1.4; Mdm2 MdmX PPI: 60.0*; Peg3 prom inh: 17.4; HSP90 refold inh: -0.1; Mdm2-MdmX conf: 46.1*; FLuc counter: 61.5*

What do the screens show for `N#Cc1ccc(-c2ccc3c(c2)[C@H]2[C@H](CCN2Cc2cncnc2)[C@H](CO)N3)cc1`?
LGR2 antag: 13.8

Results for CCOc1ccc(C(=O)Nc2ccc(NC(=O)c3ccco3)c(Cl)c2)cc1Br ?
KKLEB cytotox: -45.3; CF NFkB inh: 30.8; LGR2 antag: 15.9; Mdm2 MdmX PPI: 3.6; Peg3 prom inh: 26.1; HSP90 refold inh: 3.2

What do the screens show for `CN(C)c1ccc2c(c1)[C@@H]1C[C@H](CC(=O)NCc3ccc(Cl)cc3)O[C@H](CO)[C@@H]1O2`?
LGR2 antag: -1.5

What do the screens show for `C[C@@H]1CN([C@@H](C)CO)C(=O)c2cc(NC(=O)CCC(F)(F)F)ccc2O[C@H]1CN(C)CC1CC1`?
LGR2 antag: -8.1

What do the screens show for `CCc1cc(-c2[nH]ncc2-c2ccc3c(c2)OCO3)c(O)cc1O`?
KKLEB cytotox: -5.5; CF NFkB inh: 84.9*; LGR2 antag: 40.1; Mdm2 MdmX PPI: 77.8*; Peg3 prom inh: 69.2*; HSP90 refold inh: 1.4; Mdm2-MdmX conf: 73.3*; FLuc counter: 37.5*

How did CCN(CC)CCNC(=O)c1ccc(NC(=O)c2ccc(Cl)c(S(=O)(=O)N3CCCCCC3)c2)cc1 do in these assays?
KKLEB cytotox: 4.1; CF NFkB inh: 0.1; LGR2 antag: 26.4; Mdm2 MdmX PPI: 94.1*; Peg3 prom inh: 87.6*; HSP90 refold inh: 9.9; Mdm2-MdmX conf: 36.6

Results for COc1ccc(S(=O)(=O)Nc2ccc3c(c2)C(=O)N([C@H](C)CO)C[C@@H](C)[C@@H](CN(C)C(=O)CCC(F)(F)F)OCCCC[C@@H](C)O3)cc1 ?
LGR2 antag: 7.5

How did CCOc1cc(NC(=O)C2CC2)c(OCC)cc1NC(=O)c1cc(OC)c(OC)c(OC)c1 do in these assays?
KKLEB cytotox: -10.7; CF NFkB inh: -4.5; LGR2 antag: -3.5; Mdm2 MdmX PPI: 62.2*; Peg3 prom inh: 11.5; HSP90 refold inh: -0.9; Mdm2-MdmX conf: 13.1

What do the screens show for `CCCOc1ccc(CNC(=O)c2ccc3nc(N4CCOCC4)sc3c2)cc1`?
KKLEB cytotox: -2.4; CF NFkB inh: 16.7; LGR2 antag: 14.7; Mdm2 MdmX PPI: 51.2*; Peg3 prom inh: 11.9; HSP90 refold inh: 1.9; Mdm2-MdmX conf: 6.8

How did Cc1ccc(S(=O)(=O)N2CCN(C(=O)c3cc(-c4cccs4)nn3-c3ccccc3)CC2)cc1 do in these assays?
KKLEB cytotox: -24.8; CF NFkB inh: 30.2; LGR2 antag: -11.4; Mdm2 MdmX PPI: 67.0*; Peg3 prom inh: 27.6; Mdm2-MdmX conf: 41.1*; FLuc counter: 88.0*

Results for C[C@@H]1CCCCO[C@@H](CN(C)CC2CC2)[C@H](C)CN([C@@H](C)CO)C(=O)c2cc(NC(=O)CCCN(C)C)ccc2O1 ?
LGR2 antag: -27.3

What do the screens show for `O=C(Nc1ccccc1)c1nc[nH]c1C(=O)NCCN(CCNC(=O)c1[nH]cnc1C(=O)Nc1ccccc1)CCNC(=O)c1[nH]cnc1C(=O)Nc1ccccc1`?
KKLEB cytotox: -3.1; CF NFkB inh: 8.1; LGR2 antag: -0.1; Mdm2 MdmX PPI: 62.2*; Peg3 prom inh: 40.6; Mdm2-MdmX conf: 8.8

What do the screens show for `COCC#Cc1cnc2c(c1)C(=O)N([C@H](C)CO)C[C@H](C)[C@@H](CN(C)S(C)(=O)=O)O2`?
LGR2 antag: -2.6

What do the screens show for `Cc1cccc(/C=N\NC(=O)c2ccc(Cl)cc2)c1O`?
KKLEB cytotox: -18.6; CF NFkB inh: 25.5; LGR2 antag: -42.7; Mdm2 MdmX PPI: 29.7; Peg3 prom inh: -131.3; HSP90 refold inh: 2.9

How did Cn1ncc2c(Nc3ccccc3Cl)nc(Nc3ccccc3Cl)nc21 do in these assays?
KKLEB cytotox: -7.0; CF NFkB inh: 29.3; LGR2 antag: -6.5; Mdm2 MdmX PPI: 54.1*; Peg3 prom inh: 9.9; HSP90 refold inh: 4.0; Mdm2-MdmX conf: 7.1

What do the screens show for `COc1ccc(/C=N\NC(=O)c2ccccc2F)cc1COc1ccc(F)cc1F`?
KKLEB cytotox: -26.1; CF NFkB inh: 32.4; LGR2 antag: -12.2; Mdm2 MdmX PPI: 57.9*; Peg3 prom inh: -26.7; HSP90 refold inh: 1.1; Mdm2-MdmX conf: 76.1*; FLuc counter: 65.7*

Results for CCOC(=O)c1c(NC(=O)CSc2nnnn2-c2ccccc2)sc2c1CC(C)(C)NC2(C)C ?
KKLEB cytotox: -17.3; CF NFkB inh: 8.0; LGR2 antag: -5.9; Mdm2 MdmX PPI: 55.3*; Peg3 prom inh: 54.8*; HSP90 refold inh: 5.1; Mdm2-MdmX conf: 20.1

What do the screens show for `NC1(C#Cc2ccc3c(=O)c4ccccc4sc3c2)CCCCC1`?
KKLEB cytotox: -11.4; CF NFkB inh: -0.2; Mdm2 MdmX PPI: 32.9; Peg3 prom inh: -105.4

What do the screens show for `C[C@@H]1CN([C@H](C)CO)C(=O)c2cccc(NC(=O)C3CC3)c2O[C@H]1CN(C)S(=O)(=O)c1ccccc1`?
LGR2 antag: 5.0

What do the screens show for `COc1cccc(/C=C2\SC(=S)N(CCCC(=O)N3CCCCC3)C2=O)c1`?
KKLEB cytotox: -14.8; CF NFkB inh: 15.9; LGR2 antag: -5.8; Mdm2 MdmX PPI: 87.8*; Peg3 prom inh: 53.3*; HSP90 refold inh: 2.5; Mdm2-MdmX conf: 62.5*; FLuc counter: 22.9

Results for CCOC(=O)c1c(NC(=O)c2cc(-c3cccc(O)c3)on2)sc(C(C)=O)c1C ?
KKLEB cytotox: -8.9; CF NFkB inh: 13.6; LGR2 antag: 4.4; Mdm2 MdmX PPI: 74.6*; Peg3 prom inh: -2.3; HSP90 refold inh: 5.0; Mdm2-MdmX conf: 0.3

Results for CC1CCN(c2nc3ccc(C(=O)NCCCN4CCCCC4)cc3s2)CC1 ?
KKLEB cytotox: 5.5; CF NFkB inh: -4.1; LGR2 antag: -67.7; Mdm2 MdmX PPI: -18.1; Peg3 prom inh: -96.1; HSP90 refold inh: 9.3

How did CCOC(=O)c1c(C)n(-c2ccc(C)cc2)c2ccc(O)c(CN(C)C)c12 do in these assays?
KKLEB cytotox: -8.7; CF NFkB inh: 25.5; LGR2 antag: 6.9; Mdm2 MdmX PPI: 54.5*; Peg3 prom inh: 28.7; HSP90 refold inh: 2.0; Mdm2-MdmX conf: 39.5; FLuc counter: 66.1*

What do the screens show for `Cc1cccc(NC2=Nc3ccccc3N3C2=Nc2c(c(C)nn2-c2ccccc2)C3c2ccc(O)c(O)c2)c1` (stereo not drawn)?
KKLEB cytotox: 19.2; CF NFkB inh: -42.4; Mdm2 MdmX PPI: 77.9*; Peg3 prom inh: 46.2; HSP90 refold inh: -0.7; Mdm2-MdmX conf: 39.2; FLuc counter: 50.0*
